The nature of assay [1]: qHTS assay to test for compound auto fluorescence at 535 nm (green) in HEK293 cells (AID 720680). A general note: In qHTS, concentration-response curves come from the screen itself.
Assay [2] is described as follows: qHTS assay to test for compound auto fluorescence at 460 nm (blue) in HEK293 cell free culture (AID 720681). In outline: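 Blue fluorescence (Ex 405/Em 460 nm, triamterene-equivalent) was read immediately after pin transfer of compound or DMSO into medium (DMEM, 10% FBS) without cells.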
A short description of assay [3]: qHTS assay to test for compound auto fluorescence at 535 nm (green) in HEK293 cell free culture (AID 720682). The essentials:
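Green-label autofluorescence (485 nm excitation, 535 nm emission) measured on compound added to cell-free culture medium (DMEM, 10% FBS). Output is expressed relative to fluorescein.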

Assay [4] can be described thus: qHTS assay to test for compound auto fluorescence at 590 nm (red) in HEK293 cell free culture (AID 720683). In outline: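 Red-channel autofluorescence of compounds in culture medium (DMEM, 10% FBS), no cells, measured at 540/590 nm. Rose Bengal sodium is the reference fluorophore for equivalence.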
A short description of assay [5]: qHTS assay to test for compound auto fluorescence at 590 nm (red) in HepG2 cell free culture (AID 720684). The essentials:
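Cell-free; medium MEM + 10% FBS; compound or DMSO added by pintool; read Ex 540/Em 590 nm; Rose Bengal sodium as red reference fluorophore.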

Assay [6] can be described thus: qHTS assay to test for compound auto fluorescence at 460 nm (blue) in HepG2 cell free culture (AID 720685). In outline:
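Cell-free plates of MEM plus 10% FBS received 23 nL compound or DMSO vehicle; blue-channel (405/460 nm) intensity scored against triamterene as reference fluorophore.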

Assay [7] is described as follows: qHTS assay to test for compound auto fluorescence at 535 nm (green) in HepG2 cell free culture (AID 720686).
Assay [8] in a line: qHTS assay to test for compound auto fluorescence at 460 nm (blue) in HepG2 cells (AID 720687). In outline: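 Blue-channel autofluorescence (Ex/Em 405/460 nm, triamterene-equivalent) was measured after 1 hr compound exposure at 37 C, 5% CO2. Cells were HepG2, plated overnight at 37 C in MEM plus 10% FBS.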
Assay [9] is described as follows: qHTS assay to identify small molecule antagonists of the glucocorticoid receptor (GR) signaling pathway - cell viability counter screen (AID 720693). Also: nearly all actives have a fitted effect of over 55% in size.
A short description of assay [10]: qHTS assay for identifying genotoxic compounds that show differential cytotoxicity against isogenic chicken DT40 cell lines with known DNA damage response pathways - wild type cell line (AID 743012). Also: nearly all actives have a fitted effect of over 60% in size. Also: potency is read from the fitted curve at half-maximal effect. The essentials: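 Cytotoxicity in repair-proficient parental chicken DT40 cells serves as the comparator for Rad54/Ku70- and Rev3-deficient lines. Cells were exposed to compounds for 40 h at 37 C/5% CO2, and ATP-based luminescence (CellTiter-Glo) measured viability.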

Assay [11] is described as follows: qHTS assay to identify small molecule antagonists of the androgen receptor (AR) signaling pathway using the MDA cell line - cell viability counter screen (AID 743041; also: nearly all actives have a fitted effect of over 45% in size). In outline: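 Viability read by CellTiter-Fluor fluorescence in the same wells as the antagonist screen, added after 15.5 h of a 16 h, 37C exposure. Human breast carcinoma MDA-kb2 AR-luc cells, compounds co-dosed with agonist R1881.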

Assay [12] in a line: qHTS assay for identifying genotoxic compounds that show differential cytotoxicity against isogenic chicken DT40 cell lines with known DNA damage response pathways - Rev3 mutant cell line (AID 743014). Also: nearly all actives have a fitted effect of over 55% in size. Also: potency is read from the fitted curve at half-maximal effect.
Assay [13] in a line: qHTS assay for identifying genotoxic compounds that show differential cytotoxicity against isogenic chicken DT40 cell lines with known DNA damage response pathways - Rad54/Ku70 mutant cell line (AID 743015). Also: nearly all actives have a fitted effect of over 60% in size. Also: potency is read from the fitted curve at half-maximal effect.
The nature of assay [14]: qHTS assay to identify small molecule antagonists of the androgen receptor (AR) signaling pathway - cell viability counter screen (AID 743033; also: nearly all actives have a fitted effect of over 45% in size).
The target of assay [15] is Androgen receptor (Homo sapiens) (UniProt P10275). In words: qHTS assay to identify small molecule antagonists of the androgen receptor (AR) signaling pathway (AID 743035; active = well fitted inhibition curve with a large enough effect in the signal ratio in the repeat runs, not every such curve was filed as active; the % refers to the signal ratio). In outline: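 Steps: seed AR-UAS-bla GripTite HEK293 cells, incubate 4 h at 37C; pin in test compound, then add agonist R1881; incubate 16 h at 37C; add LiveBLAzer B/G FRET substrate, 2 h at room temperature; read fluorescence.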
Sequence of Androgen receptor (Homo sapiens) (P10275 whole entry, looked up): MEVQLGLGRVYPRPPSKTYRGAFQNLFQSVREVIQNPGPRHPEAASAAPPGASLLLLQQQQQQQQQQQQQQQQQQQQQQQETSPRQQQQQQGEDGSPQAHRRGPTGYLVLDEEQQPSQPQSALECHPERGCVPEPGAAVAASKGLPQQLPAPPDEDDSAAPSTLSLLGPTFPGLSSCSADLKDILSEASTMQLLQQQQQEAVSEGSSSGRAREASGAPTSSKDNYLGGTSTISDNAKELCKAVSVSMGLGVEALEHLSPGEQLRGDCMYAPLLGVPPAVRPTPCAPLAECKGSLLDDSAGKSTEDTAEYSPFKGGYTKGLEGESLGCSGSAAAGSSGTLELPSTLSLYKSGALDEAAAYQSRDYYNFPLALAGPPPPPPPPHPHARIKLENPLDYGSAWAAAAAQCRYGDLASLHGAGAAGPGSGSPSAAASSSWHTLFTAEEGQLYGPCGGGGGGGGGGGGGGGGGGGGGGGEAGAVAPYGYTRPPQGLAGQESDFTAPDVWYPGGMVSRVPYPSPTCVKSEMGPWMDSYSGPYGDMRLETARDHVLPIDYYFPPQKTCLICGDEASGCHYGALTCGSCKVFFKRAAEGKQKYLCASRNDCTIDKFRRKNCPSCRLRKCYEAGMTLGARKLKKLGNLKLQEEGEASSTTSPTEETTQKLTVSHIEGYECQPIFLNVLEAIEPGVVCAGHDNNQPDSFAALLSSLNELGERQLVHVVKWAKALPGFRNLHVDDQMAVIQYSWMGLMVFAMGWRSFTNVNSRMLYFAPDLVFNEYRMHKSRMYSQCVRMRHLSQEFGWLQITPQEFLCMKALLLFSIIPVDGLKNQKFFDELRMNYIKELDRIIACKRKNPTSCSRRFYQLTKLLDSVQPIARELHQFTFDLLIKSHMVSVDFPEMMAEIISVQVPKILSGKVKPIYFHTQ

Assay [16] shares this target. In words: qHTS assay to identify small molecule agonists of the androgen receptor (AR) signaling pathway (AID 743036; active = well fitted activation curve with a large enough effect in the signal ratio in the repeat runs, with a control signal flat, not every such curve was filed as active; the % refers to the signal ratio). The essentials:
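AR-UAS-bla HEK293 cells, plated 4 h before dosing, were treated with compound for 16 h at 37C. beta-Lactamase reporter read after 2 h with LiveBLAzer B/G FRET substrate at room temperature.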

For assay [17] the target is unchanged. In words: qHTS assay to identify small molecule agonists of the androgen receptor (AR) signaling pathway using the MDA cell line (AID 743040; also: nearly all actives have a fitted effect of over 20% in size). The following applies: MDA-kb2 AR-luc cells, MMTV luciferase, 16 h; at 70.3 µM (top of the series); stronger effect = higher value. In outline:
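Luciferase agonist assay: 16 h compound exposure at 37C without CO2 in MDA-kb2 AR-luc cells, whose MMTV promoter responds to both AR and GR. Luminescence measured after 30 min room-temperature incubation with ONE-Glo.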

For assay [18] the target is unchanged. In words: qHTS assay to identify small molecule antagonists of the androgen receptor (AR) signaling pathway using the MDA cell line (AID 743042; also: nearly all actives have a fitted effect of over 55% in size). The essentials: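 Antagonist mode: compounds plus R1881 agonist added to MDA-kb2 AR-luc cells, incubated 16 h at 37C. Luciferase reporter luminescence quantified, with multiplexed CellTiter-Fluor readout for cell viability.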

The target in assay [19] is Glucocorticoid receptor (Homo sapiens) (UniProt P04150). In words: qHTS assay to identify small molecule agonists of the glucocorticoid receptor (GR) signaling pathway (AID 720691; active = well fitted activation curve with a large enough effect in the signal ratio in the repeat runs, not every such curve was filed as active; the % refers to the signal ratio). In outline: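 Steps: seed GR-bla HeLa cells, incubate 4 h at 37 C/5% CO2; pin-transfer DMSO-dissolved compounds; incubate 18 h at 37 C; add LiveBLAzer B/G FRET substrate; after 2 h at room temperature, measure fluorescence.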
Sequence of Glucocorticoid receptor (Homo sapiens) (P04150 whole entry, looked up): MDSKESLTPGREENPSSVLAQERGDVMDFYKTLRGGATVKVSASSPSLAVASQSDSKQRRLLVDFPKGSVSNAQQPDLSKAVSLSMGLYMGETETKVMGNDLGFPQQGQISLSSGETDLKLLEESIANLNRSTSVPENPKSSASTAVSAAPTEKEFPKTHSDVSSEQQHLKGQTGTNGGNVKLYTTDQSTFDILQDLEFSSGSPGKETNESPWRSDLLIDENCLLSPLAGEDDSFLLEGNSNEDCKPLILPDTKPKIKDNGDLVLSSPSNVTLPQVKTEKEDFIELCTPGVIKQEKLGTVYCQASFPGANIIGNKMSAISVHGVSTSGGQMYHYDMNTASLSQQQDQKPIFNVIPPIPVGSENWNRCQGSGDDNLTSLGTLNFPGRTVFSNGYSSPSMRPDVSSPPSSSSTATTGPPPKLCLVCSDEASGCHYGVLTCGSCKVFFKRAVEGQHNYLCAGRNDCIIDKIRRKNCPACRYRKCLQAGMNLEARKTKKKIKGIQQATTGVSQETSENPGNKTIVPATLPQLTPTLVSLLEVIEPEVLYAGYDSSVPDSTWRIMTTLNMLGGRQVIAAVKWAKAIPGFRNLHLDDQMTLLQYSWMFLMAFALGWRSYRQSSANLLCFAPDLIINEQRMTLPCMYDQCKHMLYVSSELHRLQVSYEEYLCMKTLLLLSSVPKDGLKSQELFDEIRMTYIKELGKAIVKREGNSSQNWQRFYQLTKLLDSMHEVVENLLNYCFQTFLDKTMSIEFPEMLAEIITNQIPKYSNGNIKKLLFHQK

Assay [20] has the same target. In words: qHTS assay to identify small molecule antagonists of the glucocorticoid receptor (GR) signaling pathway (AID 720692; active = well fitted inhibition curve with a large enough effect in the signal ratio in the repeat runs, not every such curve was filed as active; the % refers to the signal ratio). In outline:
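Antagonism was scored as loss of dexamethasone-driven (5 nM final) reporter signal in HeLa cells bearing a glucocorticoid response element–beta-lactamase construct, after 18 h compound exposure at 37 C and 2 h FRET substrate loading.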

Several values for one entry are separate records, joined by “and”; a condition that tells them apart may be missing. Equal values may be shown once. Inconclusive results are not listed. Some compounds were tested as several samples or in several runs, with calls that do not always agree. Activity calls are given as the source filed them. Unless noted, calls follow the shape of the dose curve; as a rule, active = well fitted curve in the direction sought with a large enough effect in the repeat runs; inconclusive = weak or mixed curves; inactive = no such curve, though single readings can be large; an effect the other way counts as inactive or inconclusive.
% is scaled to controls: 0 for no effect and ±100 for the full control effect.

On to `O=C(NCC1CCCCN1)c1cc(OCC(F)(F)F)ccc1OCC(F)(F)F` (stereo not drawn), for which the result in assay [1], in assay [3], in assay [4], in [5] and in assay [7] was inactive. The Potency entry in assay [2], in assay [6], in assay [8], in assay [9] and in assay [11] was “inactive” throughout. In addition, the Potency in [10] is 29.8 µM (active) and inactive.
As to `O=[N+]([O-])c1ccccc1C(F)(F)F`, the result in assay [1], in [3], in [4], in [5] and in assay [7] was inactive. The Potency result in [2], in assay [6], in assay [8], in [9], in [12] and in assay [13] was “inactive” throughout. The Potency result in [14], in assay [15], in assay [16] and in assay [18] was “inactive” each time. In addition, the activity change in [17] was 0.939% (inactive) and 0.0136% (inactive).
As to `OCCOCCOCCOCCOCCO`, the outcome in [1], in [3], in assay [4] and in assay [5] was inactive. The Potency entry in assay [2], in [6], in [8], in [9], in assay [13] and in assay [14] was “inactive” each time. Moreover, the Potency entry in assay [11] was “inactive”. Besides, the Potency result in [12] was “inactive and 24.3 µM (active)”.
For `CN=C(NC#N)NCCSCc1nc[nH]c1C`, the result in assay [1], in assay [3], in assay [4] and in assay [5] was inactive. In addition, the Potency result in [2], in assay [6], in [8], in [9], in assay [14] and in assay [11] was “inactive” in each case. Also, the Potency entry in [12] was “inactive and 54 µM (active)”; in assay [13] it was “inactive and 13.6 µM (active)”.
`Cc1ccc([N+](=O)[O-])cc1N`: the call in assay [1], in assay [3], in assay [4] and in assay [5] was inactive. In addition, the Potency result in [2], in assay [6], in assay [8], in [9], in [12] and in [13] was “inactive” in each case.
On to `OCC(O)CS` (stereo not drawn), for which the compound was classed as inactive in assay [1], in assay [3], in assay [4], in [5] and in [19]. Moreover, the Potency entry in [2], in assay [6], in assay [8], in assay [20], in [9] and in [10] was “inactive” in each case. For the same compound, the Potency result in assay [12], in assay [13], in [14], in assay [15], in assay [16] and in [11] was “inactive” each time. Further, in assay [18], the Potency entry was “inactive”. Further, the activity change in assay [17] was 0.512% (inactive).
`CCCCC(=O)O`: the call in assay [1], in assay [3], in assay [4], in [5] and in assay [19] was inactive. Also, the Potency result in assay [2], in assay [6], in [8], in [20], in assay [9] and in assay [12] was “inactive” throughout. For the same compound, in assay [13], the Potency entry was “inactive”.
In the case of `O=C1CCCCCCCCCCC1`, the outcome in assay [1], in assay [3], in assay [4], in assay [5] and in assay [19] was inactive. In addition, the Potency entry in assay [2], in [6], in assay [8], in assay [20], in assay [9] and in [10] was “inactive” in each case. The Potency result in [12], in assay [13] and in assay [14] was “inactive” each time.
On to `COc1ccccc1[N+](=O)[O-]`, for which the compound was classed as inactive in [1], in assay [3], in assay [4] and in assay [5]. In addition, the Potency result in assay [2], in assay [6], in [8], in [9], in assay [12] and in [13] was “inactive” in each case. Besides, the Potency entry in [14] and in assay [11] was “inactive” throughout.
